One assay has as its target POU1 (OCT1 POU domain) (human, UniProt P14859 260-458). Kind of assay: EMSA-SELEX-seq; no BOB1; 20 mM Tris-HCl pH 7.6, 140 mM NaCl, 10% glycerol, 0.5 mM EDTA, 0.05% Triton X-100, 0.1 mg/mL BSA, 0.1 mg/mL poly(dI-dC), 5 mM DTT, room temperature, 20 min; high values mean tight binding. Particulars: protein: recombinant; dsDNA, one strand shown. The gist of the method:
(§1)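 After expression in E. coli BL21, tagged POU-domain proteins were purified under denaturing conditions and then renatured. Each binding reaction held 30 ng protein and 300 ng of a PCR-amplified double-stranded random 35-nt library in 20 μL Tris–HCl pH 7.6 binding buffer, with or without 28 ng coactivator protein, for 20 min at RT. Bands holding complexes were cut from native 6% PAGE, eluted and PCR-amplified across four rounds, and the output was Illumina-sequenced. The value given for binding preference is the share, in percent, of sequenced 8-mers fitting a motif pattern.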
(In general: Mobility shift assays separate free from complexed probe on a gel.)

The next assay addresses T1, POU2 (OCT2 POU domain) (human, UniProt P09086 175-386).
T1 sequence: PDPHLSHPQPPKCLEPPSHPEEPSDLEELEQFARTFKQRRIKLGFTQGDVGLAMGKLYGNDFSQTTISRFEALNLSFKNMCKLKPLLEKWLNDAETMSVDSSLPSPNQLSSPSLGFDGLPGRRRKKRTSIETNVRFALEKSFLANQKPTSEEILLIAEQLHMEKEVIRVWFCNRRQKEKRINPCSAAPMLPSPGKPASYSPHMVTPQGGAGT
Described as above. The following applies: protein: recombinant; dsDNA, one strand shown. In outline:
as §1

Assay [1] addresses POU1 (OCT1 POU domain);BOB1 (OBF1, OCA-B) (human;human, UniProt P14859;Q16633 260-458;1-256, |). Kind of assay: EMSA-SELEX-seq; with BOB1 (ternary complex band); 20 mM Tris-HCl pH 7.6, 140 mM NaCl, 10% glycerol, 0.5 mM EDTA, 0.05% Triton X-100, 0.1 mg/mL BSA, 0.1 mg/mL poly(dI-dC), 5 mM DTT, room temperature, 20 min; high values mean tight binding. Particulars: protein: recombinant;recombinant; copies: 1;1; dsDNA, one strand shown. In outline: as §1

Assay [2] addresses T2, POU2 (OCT2 POU domain);BOB1 (OBF1, OCA-B) (human;human, UniProt P09086;Q16633 175-386;1-256, |).
T2 sequence 1: T1 sequence
T2 sequence 2: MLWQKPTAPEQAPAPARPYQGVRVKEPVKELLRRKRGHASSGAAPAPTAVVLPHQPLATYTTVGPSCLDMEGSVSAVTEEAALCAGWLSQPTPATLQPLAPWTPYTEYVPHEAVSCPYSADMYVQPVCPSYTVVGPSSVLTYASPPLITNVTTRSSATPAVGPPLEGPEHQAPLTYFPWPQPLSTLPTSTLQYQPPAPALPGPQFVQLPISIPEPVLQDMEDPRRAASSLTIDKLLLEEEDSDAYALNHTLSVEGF
The assay is described as above. The following applies: protein: recombinant;recombinant; copies: 1;1; dsDNA, one strand shown. In outline: as §1

Sequence of POU1 (OCT1 POU domain) (P14859 260-458): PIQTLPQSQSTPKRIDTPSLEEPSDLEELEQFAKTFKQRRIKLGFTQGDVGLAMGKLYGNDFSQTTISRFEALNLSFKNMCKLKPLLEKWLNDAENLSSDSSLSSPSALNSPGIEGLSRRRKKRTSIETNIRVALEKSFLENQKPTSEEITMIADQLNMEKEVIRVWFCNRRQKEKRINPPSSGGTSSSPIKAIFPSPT

In the case of AAGTTAAC, the binding signal with POU1 (OCT1 POU domain) was 0.0347 % of ANNNNAAN 8-mers; in the assay with POU2 (OCT2 POU domain) it was 0.038 % of ANNNNAAN 8-mers; in assay [1], 0.0355 % of ANNNNAAN 8-mers; in assay [2], 0.0355 % of ANNNNAAN 8-mers.
ACGAAAAT: the binding signal with POU1 (OCT1 POU domain) was 0.106 % of ANNNNAAN 8-mers; with POU2 (OCT2 POU domain), 0.0949 % of ANNNNAAN 8-mers; in assay [1] it was 0.139 % of ANNNNAAN 8-mers; in assay [2], 0.0834 % of ANNNNAAN 8-mers.
In the same order, the values of AGTCCAAC are 0.0114 % of ANNNNAAN 8-mers, 0.0167 % of ANNNNAAN 8-mers, 0.0144 % of ANNNNAAN 8-mers and 0.0248 % of ANNNNAAN 8-mers.
In the same order, the values of AGGTAAAC are 0.0534 % of ANNNNAAN 8-mers, 0.0558 % of ANNNNAAN 8-mers, 0.0792 % of ANNNNAAN 8-mers and 0.0537 % of ANNNNAAN 8-mers.
For the sequence AACGGAAT, the binding signal with POU1 (OCT1 POU domain) was 0.0698 % of ANNNNAAN 8-mers; with POU2 (OCT2 POU domain), 0.0949 % of ANNNNAAN 8-mers; in assay [1], 0.0601 % of ANNNNAAN 8-mers; in assay [2], 0.0627 % of ANNNNAAN 8-mers.
In the same order, the values of AAACCAAG are 0.0233 % of ANNNNAAN 8-mers, 0.0161 % of ANNNNAAN 8-mers, 0.0293 % of ANNNNAAN 8-mers and 0.0198 % of ANNNNAAN 8-mers.
With ACGGTAAG, the binding signal in the assay with POU1 (OCT1 POU domain) was 0.0351 % of ANNNNAAN 8-mers; with POU2 (OCT2 POU domain), 0.0311 % of ANNNNAAN 8-mers; in assay [1], 0.0359 % of ANNNNAAN 8-mers; in assay [2], 0.0413 % of ANNNNAAN 8-mers.
As to ACAGAAAT, the binding signal with POU1 (OCT1 POU domain) was 0.0568 % of ANNNNAAN 8-mers; with POU2 (OCT2 POU domain), 0.0633 % of ANNNNAAN 8-mers; in assay [1], 0.0472 % of ANNNNAAN 8-mers; in assay [2], 0.0504 % of ANNNNAAN 8-mers.
In the same order, the values of ACTCAAAC are 0.0187 % of ANNNNAAN 8-mers, 0.027 % of ANNNNAAN 8-mers, 0.03 % of ANNNNAAN 8-mers and 0.0149 % of ANNNNAAN 8-mers.
In the same order, the values of ATACCAAA are 0.0397 % of ANNNNAAN 8-mers, 0.0541 % of ANNNNAAN 8-mers, 0.041 % of ANNNNAAN 8-mers and 0.038 % of ANNNNAAN 8-mers.
In the same order, the values of AGAAGAAT are 0.0515 % of ANNNNAAN 8-mers, 0.0737 % of ANNNNAAN 8-mers, 0.0597 % of ANNNNAAN 8-mers and 0.0603 % of ANNNNAAN 8-mers.
As to AGCCGAAA, the binding signal with POU1 (OCT1 POU domain) was 0.0191 % of ANNNNAAN 8-mers; in the assay with POU2 (OCT2 POU domain), 0.0247 % of ANNNNAAN 8-mers; in assay [1], 0.0238 % of ANNNNAAN 8-mers; in assay [2], 0.0198 % of ANNNNAAN 8-mers.
For AGGGAAAA, the binding signal is 0.205 % of ANNNNAAN 8-mers in the assay with POU1 (OCT1 POU domain), 0.119 % of ANNNNAAN 8-mers with POU2 (OCT2 POU domain), 0.28 % of ANNNNAAN 8-mers in assay [1] and 0.119 % of ANNNNAAN 8-mers in assay [2].
AATTTAAC: the binding signal was 0.17 % of ANNNNAAN 8-mers with POU1 (OCT1 POU domain), 0.147 % of ANNNNAAN 8-mers with POU2 (OCT2 POU domain), 0.117 % of ANNNNAAN 8-mers in assay [1] and 0.0982 % of ANNNNAAN 8-mers in assay [2].
In the same order, the values of AATGGAAA are 0.242 % of ANNNNAAN 8-mers, 0.155 % of ANNNNAAN 8-mers, 0.268 % of ANNNNAAN 8-mers and 0.164 % of ANNNNAAN 8-mers.
In the same order, the values of ATTTCAAC are 0.0416 % of ANNNNAAN 8-mers, 0.0414 % of ANNNNAAN 8-mers, 0.041 % of ANNNNAAN 8-mers and 0.0429 % of ANNNNAAN 8-mers.
In the same order, the values of ACCGTAAG are 0.0191 % of ANNNNAAN 8-mers, 0.0155 % of ANNNNAAN 8-mers, 0.0195 % of ANNNNAAN 8-mers and 0.0281 % of ANNNNAAN 8-mers.
For the sequence ATTTAAAC, the binding signal in the assay with POU1 (OCT1 POU domain) was 0.137 % of ANNNNAAN 8-mers; with POU2 (OCT2 POU domain) it was 0.161 % of ANNNNAAN 8-mers; in assay [1], 0.117 % of ANNNNAAN 8-mers; in assay [2], 0.109 % of ANNNNAAN 8-mers.
In the same order, the values of AATGCAAG are 0.0671 % of ANNNNAAN 8-mers, 0.0512 % of ANNNNAAN 8-mers, 0.0749 % of ANNNNAAN 8-mers and 0.0644 % of ANNNNAAN 8-mers.

Source of the values: PMC10812921, “Transcriptional Coactivator BOB1 (OBF1, OCA-B) Modulates the Specificity of DNA Recognition by the POU-Domain Factors OCT1 and OCT2 in a Monomeric Configuration”.
